PubChem BioAssay (NCATS)
Records with an inconclusive call do not appear. Calls of active or inactive are those of the source. Calls follow the shape of the dose curve; as a rule, active = well fitted activation curve with a large enough effect; inconclusive = small, poorly fitted or top-dose-only effect, or effect the other way; inactive = flat fitted curve, though single readings scatter.

assay: Cellular Toxicity (caspase-3) NIH 3T3 (AID 666); conditions: NIH 3T3 caspase-3 activation, apoptosis/toxicity, 0% DMSO, 100% is 100 µM tamoxifen; series mostly up to 92.2 µM;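 also: caspase signal read after 16 h compound exposure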
In short: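 Luminescence from aminoluciferin released by caspase-3/7 cleavage of a peptide substrate served as read-out. Mouse fibroblast NIH 3T3 cells were exposed to compounds over a concentration range for 16 hours, and AC50 values came from standard Hill modelling.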

SMILES	outcome
CCCCCCCC(=O)O	inactive
O=S(=O)(O)O	inactive
Nc1ccn([C@H]2CS[C@@H](CO)O2)c(=O)n1	inactive
Cc1ccccc1	inactive
CC(O)CO (stereo unspecified)	inactive
CC(C)(C)NC(=O)[C@@H]1C[C@@H]2CCCC[C@@H]2CN1C[C@@H](O)[C@H](Cc1ccccc1)NC(=O)[C@H](CC(N)=O)NC(=O)c1ccc2ccccc2n1	inactive
CCOc1ccc2c(c1)C(C)=CC(C)(C)N2	inactive
CCCCCCCC/C=C\CCCCCCCC(=O)O	inactive
IC(I)I	inactive
CC1=C2[C@@H]([C@H](C)CC[C@H]2/C=C(\C)C(=O)O)[C@H](O)C1	inactive
CCCCC/C=C\C/C=C\CCCCCCCC(=O)O	inactive
CC(C)=O	inactive
O=CCCCC=O	inactive
CCOC(C)=O	inactive
CC1=C(/C=C/C(C)=C/C=C/C(C)=C/CO)C(C)(C)CCC1	inactive
O=C(O)CCC(=O)C(=O)O	inactive
